HIF act = HIF pathway transcriptional activation. U2OS HRE-luciferase reporter, luminescence; normalized: DMSO 0%, desferrioxamine 100%. activation, % at 7.5 µM (by protocol). actives 0.32% (n = 300,000). AID 1910;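 active = mean activation of at least 10% of the iron chelator positive control signal, with at least half of replicates also reaching 10%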
SUMO Mot1 rescue = inhibitors of SUMOylation pathway: yeast Mot1-301 growth rescue; growth rescue, % at 18.8 µM; AID 2716; actives 1% (n = 320,000); S. cerevisiae Mot1-301 growth rescue, ATP luminescence, 38.5C; percent above DMSO median, 100 means doubled;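 active = every valid replicate shows activation above 250% relative to neutral control wells; inactive = the rest, any valid replicate at or below 250%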;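 also: OY570 slx delta 5 strain wells were the positive control but not used for scaling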
ALR inh = inhibitors of human sulfhydryl oxidase ALR; purified ALR, DTT oxidation, H2O2 HRP-luminol luminescence; inhibition, % (no concentration beside the values); actives 3.8% (n = 290,000); P55789;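 active = mean replicate inhibition above about 79%, with every replicate also reaching it, limit read from the data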
Target sequence (P55789 whole entry, looked up): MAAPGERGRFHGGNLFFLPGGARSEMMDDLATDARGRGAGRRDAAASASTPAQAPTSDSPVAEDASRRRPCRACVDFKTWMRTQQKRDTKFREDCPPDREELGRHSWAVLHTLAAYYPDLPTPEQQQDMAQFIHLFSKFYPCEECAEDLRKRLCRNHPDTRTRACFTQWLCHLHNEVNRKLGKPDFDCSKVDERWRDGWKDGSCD
M18AAP inhibitor = blocks P. falciparum M18 aspartyl aminopeptidase. recombinant PfM18AAP, H-Glu-NHMec fluorogenic cleavage. inhibition, % at 7.35 µM. actives 1.2% (n = 290,000);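 active = inhibition above the campaign mean inhibition over all tested compounds plus 3 SD, cut at about 28% in these data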;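 also: 0% = plate median of test compound wells and 100% = 2 mM ZnCl2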
* = called active by the depositor. A selection: hits, their analogues and other compounds. The true share with any hit is near 5.3%.

Results for Cc1nnc(NC(=O)c2ccccc2F)s1 ?
HIF act: 1; SUMO Mot1 rescue: -2; ALR inh: -12; M18AAP inhibitor: -1

What do the screens show for `COc1ccc2cc(CCN3C(=O)c4ccccc4C3=O)c(=O)[nH]c2c1`?
HIF act: 0; SUMO Mot1 rescue: 2; ALR inh: -2; M18AAP inhibitor: 0

Results for Cc1cccc(C)c1NC(=O)CSc1nc2ccccc2c(=O)[nH]1 ?
HIF act: 0; SUMO Mot1 rescue: 0; ALR inh: -1; M18AAP inhibitor: -1

Results for Cc1nn(-c2cccc(Cl)c2)c2nc(-c3ccncc3)cc(C(=O)N3CCOCC3)c12 ?
HIF act: 0; SUMO Mot1 rescue: -11; ALR inh: -4; M18AAP inhibitor: -1

Results for CNc1nn(-c2cccc(Cl)c2)nc1N ?
HIF act: 0; SUMO Mot1 rescue: -15; ALR inh: 99*; M18AAP inhibitor: -15

How did O=C(NCc1cccnc1)C(=O)Nc1ccc([N+](=O)[O-])cc1 do in these assays?
HIF act: -1; SUMO Mot1 rescue: 6; ALR inh: -3; M18AAP inhibitor: -8

How did O=C(CSCc1ccco1)NC1CCCC1 do in these assays?
HIF act: 1; SUMO Mot1 rescue: 231; ALR inh: 99*; M18AAP inhibitor: -2

Results for COc1ccc(N2CCN(C(=O)CCC(=O)N3CCOc4ccc(C)cc43)CC2)cc1 ?
HIF act: 0; SUMO Mot1 rescue: -13; ALR inh: 97*; M18AAP inhibitor: 8

Results for O=C(Nc1ccc(C(=O)c2ccc(C(=O)O)c(C(=O)O)c2)cc1)c1ccccc1 ?
HIF act: -13; SUMO Mot1 rescue: -7; ALR inh: 62; M18AAP inhibitor: -3

Results for Cn1ccnc1SCc1ccc([N+](=O)[O-])cc1 ?
HIF act: 0; SUMO Mot1 rescue: -4; ALR inh: 99*; M18AAP inhibitor: 1

How did N#C/C(=C\c1ccc(C(=O)O)cc1)S(=O)(=O)c1cc(Br)ccc1Br do in these assays?
HIF act: 0; SUMO Mot1 rescue: -10; ALR inh: 92*; M18AAP inhibitor: -11

What do the screens show for `CCOC(=O)c1c(NC(=O)CC)sc(C(C)=O)c1C`?
HIF act: 0; SUMO Mot1 rescue: 3; ALR inh: -5; M18AAP inhibitor: 4

How did CC(=O)Nc1ccc(C2=NN(C)C(=NCc3ccccc3)SC2)cc1 do in these assays?
HIF act: 0; SUMO Mot1 rescue: 5; ALR inh: 99*; M18AAP inhibitor: 9

Results for Cc1ccc(NS(=O)(=O)c2ccc(NC(=O)c3ccccc3C(=O)O)cc2)cc1C ?
HIF act: 1; SUMO Mot1 rescue: -14; ALR inh: -1

What do the screens show for `Cc1oc(-c2ccccc2F)nc1CSCC(=O)NC1CC1`?
HIF act: 0; SUMO Mot1 rescue: -3; ALR inh: -29; M18AAP inhibitor: 9

What do the screens show for `COc1ccccc1C(O)(C(=O)NNc1cccc(C)c1)c1ccccc1OC`?
HIF act: 0; SUMO Mot1 rescue: 226; ALR inh: 95*; M18AAP inhibitor: -1

What do the screens show for `COc1ccc2c(c1)O[C@@H](c1ccc3c(c1)OCO3)[C@H](OC(=O)Nc1cc(OC)c(OC)c(OC)c1)C2=O`?
M18AAP inhibitor: -5

What do the screens show for `Cn1c(=O)c2ccccc2n(CC(=O)NCCC2=CCCCC2)c1=O`?
HIF act: 0; SUMO Mot1 rescue: -10; M18AAP inhibitor: 7

Results for Cc1ccc(CC(=O)NNC(=O)c2ccncc2)cc1C ?
HIF act: -1; SUMO Mot1 rescue: -1; ALR inh: -7

Results for O=C(Nc1ccccc1Oc1cccnc1)C1CCCN(Cc2ccc(F)cc2)C1 (configuration not stated) ?
HIF act: -1; SUMO Mot1 rescue: 2; ALR inh: 6; M18AAP inhibitor: 1

Results for c1ccc(CCn2nnnc2CN2CCCc3ccccc32)cc1 ?
HIF act: 1; SUMO Mot1 rescue: 96; ALR inh: 89*; M18AAP inhibitor: -9

How did CCC(=O)Nc1ccc(Nc2ccccc2)cc1 do in these assays?
HIF act: 1; SUMO Mot1 rescue: 102; M18AAP inhibitor: 6

How did CCCc1cc(=O)n2[nH]cc(-c3ccc(Cl)cc3)c2n1 do in these assays?
HIF act: 1; SUMO Mot1 rescue: 132; ALR inh: 99*; M18AAP inhibitor: 1

Results for O=C(Nc1ncc([N+](=O)[O-])s1)c1cccc([N+](=O)[O-])c1 ?
HIF act: 2; SUMO Mot1 rescue: -29; ALR inh: 98*; M18AAP inhibitor: 3

How did Cc1ccc(NC(=O)CSCC(=O)O)cc1 do in these assays?
HIF act: 0; SUMO Mot1 rescue: 2; ALR inh: 98*; M18AAP inhibitor: 2

What do the screens show for `O=C(CCn1cnnn1)N1CCCC(Nc2ccc(F)cc2)C1` (configuration not stated)?
HIF act: 0; SUMO Mot1 rescue: -2; ALR inh: 98*; M18AAP inhibitor: 8

Results for Fc1ccc(-c2ccnc(=S)[nH]2)cc1 ?
HIF act: 1; SUMO Mot1 rescue: -20; ALR inh: 99*; M18AAP inhibitor: 13

Results for CC(=C/c1ccccc1)/C=N/NC(=O)c1nnn(-c2nonc2N)c1CN1CCC(C)CC1 ?
HIF act: 0; SUMO Mot1 rescue: 172; ALR inh: 1; M18AAP inhibitor: -9

Results for COc1cccc(/C=N/n2c(C3CCCCC3)n[nH]c2=S)c1O ?
HIF act: 0; SUMO Mot1 rescue: -5; ALR inh: 92*; M18AAP inhibitor: 16

What do the screens show for `CN(Cc1nccn1C)C(=O)c1ccc2nc(Cc3ccccc3F)oc2c1`?
HIF act: 5; SUMO Mot1 rescue: 9; ALR inh: -3; M18AAP inhibitor: 3

How did COc1cccc(/C=C/C(=C2\C(=O)N(c3ccccc3)N=C2C)c2ccc(Br)cc2)c1OC do in these assays?
M18AAP inhibitor: 3

What do the screens show for `Cc1c(Cc2ccccc2)sc(N)c1C(N)=O`?
HIF act: 0; SUMO Mot1 rescue: -6; ALR inh: 11; M18AAP inhibitor: 42*

Results for O=C(CSc1nc2ccccc2[nH]1)Nc1nc(-c2ccc(Br)cc2)cs1 ?
HIF act: 1; SUMO Mot1 rescue: -3; ALR inh: 98*; M18AAP inhibitor: -8

Results for Cc1nn(CC(=O)N(CC(C)C)C2CCS(=O)(=O)C2)c(C)c1[N+](=O)[O-] (configuration not stated) ?
SUMO Mot1 rescue: -17; ALR inh: -13

What do the screens show for `Cc1nn(CCc2nc(-c3ccco3)cs2)c2[nH]c(=O)cc(C(F)(F)F)c12`?
HIF act: 0; SUMO Mot1 rescue: -7; ALR inh: 6; M18AAP inhibitor: 7
